# Bioassay records as filed in PubChem BioAssay.
# VP16 counter = Gal4-VP16 reporter inhibition counter-screen; Drosophila S2 Gal4-VP16 UAS-luciferase, luminescence, 20 h; Potency, µM (series often up to 53.6 µM), without a hit: top-dose activity, negative = inhibition, hits mostly inhibitors; 310,000 tested, 3.5% active;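 note: Gal4-VP16 expression switched on by copper sulfate through the metallothionein promoter; % is set by controls: 0 for no effect and ±100 for the full control effect; nearly all actives have a fitted effect of over 50% in size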
# GLP1R ag = GLP-1 receptor (human) agonism; 380,000 tested, 0.007% active; Potency, µM (top dose mostly 45.6 µM), for the others: top-dose activation, usual class: activators; P43220; HEK293 GLP-1R CRE-luciferase, luminescence, 4-6 h; cells express a hypersensitive GLP-1R form; note: % of control where 0% means no effect
# GLP-1R inv ag = acts as inverse agonist at human GLP-1 receptor. P43220. Potency, µM (top dose mostly 38.3 µM), inactives show at the highest dose activity change, negative = inhibition, most hits filed as inhibitors. HEK293 GLP-1R CRE-luciferase, luminescence, 24 h; GLP-1R form is constitutively active. 410,000 tested, 1.6% active; note: % is set by controls: 0 for no effect and ±100 for the full control effect; nearly all actives have a fitted effect of over 55% in size
#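 GLP-1R inverse agonism mode: basal reporter luminescence in engineered HEK293 cells measured after one day of compound exposure at 37 deg C, with a 12 min room-temperature detection step.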
# HEK293 tox = cytotoxicity in counter-screen for GLP-1R inverse agonists | 410,000 tested, 0.13% active | HEK293 cAMP-luciferase reporter cells, luminescence, 24 h | Potency, µM (highest dose often 38.3 µM), without a hit: at the highest dose activity change, negative = inhibition, hits mostly inhibitors | AID 624418;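 note: loss of luciferase light is scored as toxicity; % is set by controls: 0 for no effect and ±100 for the full control effect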
#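 Cells in DMEM/10% Nu serum/1% pen-strep, 1536-well format. Pre-incubated 12 h, dosed with 23 nL compound, incubated a further 24 h. Luciferase detection, 12 min at room temp, luminescence.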
# RORg inh = blocks mouse ROR gamma transcriptional activity. Drosophila S2 Gal4-RORgamma UAS-luciferase reporter, 20 h. Potency, µM (top dose mostly 53.6 µM), inactives show at the top dose activity change, negative = inhibition, actives largely listed as inhibitors. 310,000 tested, 5.4% active. AID 2551; note: % is set by controls: 0 for no effect and ±100 for the full control effect; nearly all actives have a fitted effect of over 60% in size
# Target sequence (P51450 whole entry, looked up, the tested form may be a part): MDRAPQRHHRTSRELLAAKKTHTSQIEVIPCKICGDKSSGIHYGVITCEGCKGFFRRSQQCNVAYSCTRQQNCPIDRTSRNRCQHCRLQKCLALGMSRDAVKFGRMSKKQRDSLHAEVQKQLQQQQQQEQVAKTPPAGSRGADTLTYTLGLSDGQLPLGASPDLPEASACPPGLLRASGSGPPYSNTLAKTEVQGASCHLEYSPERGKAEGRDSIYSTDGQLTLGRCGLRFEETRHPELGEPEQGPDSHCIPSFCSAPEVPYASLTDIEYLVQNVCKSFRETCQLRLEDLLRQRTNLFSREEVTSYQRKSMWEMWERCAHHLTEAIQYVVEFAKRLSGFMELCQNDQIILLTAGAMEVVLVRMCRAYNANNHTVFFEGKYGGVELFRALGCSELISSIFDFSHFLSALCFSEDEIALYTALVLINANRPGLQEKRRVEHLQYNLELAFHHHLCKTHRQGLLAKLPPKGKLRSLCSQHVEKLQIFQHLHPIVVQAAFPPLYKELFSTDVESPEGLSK
#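 Luminescence from a UAS-regulated Photinus luciferase reporter in stably transfected Drosophila Schneider cells is measured; decreased signal marks ROR gamma inhibition. Fusion expression is induced by 700 uM copper sulfate for 20 hr.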
# Numbers without * were called inactive; ? = inconclusive; . = no result given; [ ] = remark or other dose. Only some compounds are listed: those with a hit (about 5.9% of all), similar ones and a draw of the others. Calls come from the whole dose curve; as a rule, active = well fitted curve in the direction sought with a large enough effect; inconclusive = small, poorly fitted or top-dose-only effect, or another doubt; inactive = no such curve, though single readings can be large; an effect the other way counts as inactive or inconclusive. Potency is the fitted concentration of half-maximal effect.
SMILES,VP16 counter,GLP1R ag,GLP-1R inv ag,HEK293 tox,RORg inh
OC[C@H]1O[C@H](n2cnc3c(NC4CCCC4)nc(Cl)nc32)[C@@H](O)[C@@H]1O,-10.3%,.,.,.,21.5%
CCc1cc(C(N)=S)ccn1,-3.9%,-0.6%,-3.8%,4.7%,17.2%
COc1cc2c(cc1OC)C(C)N(C(=O)c1cccs1)CC2 (stereo not given),-18.6%[10 µM],-3.2%,1.0%[0.307 µM],11.7%[0.307 µM],-16.2%
O=C(CC12CC3CC(CC(C3)C1)C2)NC(=S)NCc1ccccc1,1.58µM*,-3.2%,-24.7%,-13.8%,2µM*
COc1cc(SC)ccc1C(=O)Nc1ccc(Cl)cn1,8.91µM*,-2.9%,2.24µM*,4.8%,7.94µM*
CCN(CC)c1ccc(CNc2nc3ccccc3n2C)cc1,-1.9%,0.8%,-20.0%,7.7%,-1.5%
CCN(CC)CCCN1CC(O)=C(c2nc3ccccc3s2)C1=N,10.6%,4.8%,11.2µM*,-5.2%,6.0%
O=C(c1ccncc1)N1CCC[C@@]2(CCN(c3cccc(-c4ccccc4)c3)C2)C1,-11.3%,.,.,.,11.3%
O=C(CCc1ccccc1)Nc1cc(C(F)(F)F)ccc1Cl,3.3%,-0.9%,-27.0%,0.2%,?
COc1ccc(NC(=S)NCc2ccco2)cc1,?,-3.3%,-4.4%,0.0%,11.2µM*
Cc1cc(C)n(-c2nc(NC(C)C)nc(NC(C)C)n2)n1,2.51µM*,-1.8%,?,?,0.562µM*
CCS(=O)(=O)c1ccc(C=NNc2nc3ccccc3o2)cc1,.,-2.5%,-12.2%,-22.7%,.
COc1ccccc1CNc1nc(-c2ccc(N(C)C)cc2)nc2ccccc12,?,.,.,.,7.94µM*
O=C(NC1CCN(Cc2ccccc2)CC1)c1cccc(S(=O)(=O)Nc2ccc(F)cc2)c1,.,-0.4%,7.08µM*,11.2µM*,.
N/C(=N\c1nc2ccccc2o1)NC(=O)c1cccc(Br)c1,-2.4%,-0.4%,7.0%,8.4%,-24.7%
CCCC[C@H]1C2=C3[C@@H](CC(C(=O)OC)=C[C@@H](C(=O)OC)[C@H]3C(C)(C)C2=O)n2c(=O)n(C)c(=O)n21,-2.1%,.,.,.,34.2%
O=C(N/C=N/OCc1cccc(C(F)(F)F)c1)N1OC[C@@H]2COc3ccc4ccccc4c3[C@@H]21,-2.2%,-6.2%,5.62µM*,29.3%,16.5%
CC(=O)N(c1ccc(Cl)cc1)c1cn(C(C)=O)c2ccccc12,-6.7%,-0.1%,?,-0.6%,28.0%
CC1=NN(C(N)=S)C(=O)C1N=Nc1ccc(F)cc1 (stereo not given),1.26µM*,-1.8%,?,-3.1%,1µM*
CCCc1n[nH]c(=S)n1Cc1ccco1,2.5%,-1.7%,15.4%,7.2%,1.9%
CCCn1c(C)cs/c1=N\C(=S)Nc1ccccc1,5.62µM*,-11.1%,-0.7%,5.7%,3.98µM*
O=c1n(Cc2ccc(Cl)cc2)nc2n1-c1ccccc1OC2,.,0.4%,10.1%,4.7%,.
COc1cc(OC)nc(Oc2ccccc2C(=O)Oc2ccc(Cl)cc2)n1,0.4%,18.2%,3.16µM*,-21.1%,1.4%
N#Cc1cccc(-c2nccc(-n3ccnc3)n2)c1,-18.8%,.,.,.,?
O=c1oc2ccccc2cc1-c1nc(-c2ccccc2)no1,8.91µM*,2.6%,7.0%,-8.4%,11.2µM*
SMILES,VP16 counter,GLP1R ag,GLP-1R inv ag,HEK293 tox,RORg inh
C/C=C/c1ccc(OCCCCOc2ccc(OC)cc2)c(OC)c1,-5.8%,8.3%,?,19.6%,7.3%
COc1cccc(CC(=O)Nc2c(C(=O)N3CCN(c4ccccc4)CC3)oc3ccccc23)c1,.,.,?,-14.8%,.
Cc1ccc(Nc2nc(CSc3nnnn3C)cs2)cc1,-9.3%,3.7%,-12.8%,2.6%,6.7%
CC1=NN(c2ccccc2)C(=O)/C1=C\C=C\c1ccccc1,?,-1.6%,17.5%,4.6%,8.91µM*
Cc1cccc(N2CCN(C(=O)CCCn3ncn4c(cc5occc54)c3=O)CC2)c1C,.,.,-14.9%,1.5%,.
Cc1cc(O)c(NC(=S)NC(=O)c2ccc(-c3ccc(Cl)cc3)o2)cc1C,5.01µM*,-29.6%,?,12.9%,3.16µM*
c1ccc2c(c1)Cn1nc(Cc3nc4c(s3)CCCC4)nc1-2,0.3%,19.3%,28.4%,-0.9%,14.1µM*
Cc1cc(C)cc(NC(=S)N(Cc2ccc(Cl)cc2)Cc2ccc(C(=O)O)cc2)c1,-18.8%,7.9%,?,-15.4%,42.4%
CCNC(=S)Nc1ccccc1-c1ccccc1,11.2µM*,7.4%,18.9%,-3.1%,8.91µM*
S=c1nc(-c2ccccc2)[nH]c2ccccc12,7.08µM*,2.7%,18.2%,?,0.794µM*
Cc1ccc(-c2nnnn2C2C/C(=N\NC(N)=S)C3OCC2O3)cc1 (stereo not given),?,3.4%,8.2%,-12.5%,10µM*
Cc1ccc(-n2ncc3c(Nc4cccc(C)c4)ncnc32)cc1,.,-3.1%,3.0%,-16.3%,.
Cc1nnnn1/C(=C\c1ccccc1)C(=O)OCC(=O)NC(C)(C)C,20µM*,-4.3%,1.2%,?,12.6µM*
Cc1ccc(-c2cc(C(=O)N(Cc3ccccc3)Cc3ccco3)no2)cc1F,.,.,?,2.2%,.
O=C(NC(=S)NCc1ccco1)c1cccc(Cl)c1,8.91µM*,.,.,.,6.31µM*
COc1ccc(NC(=O)c2ccc3c(=O)n(-c4ccc(OC)cc4OC)c(=S)[nH]c3c2)c(OC)c1,8.91µM*,-3.9%,1.1%[7.66 µM],1.6%[7.66 µM],2.82µM*
CCc1cc(C(=O)N/N=C/c2ccc(O)cc2O)c2ccccc2n1,?,-4.2%,-11.1%,-8.4%,11.2µM*
C[C@@](N)(Cc1ccc(O)c(O)c1)C(=O)O,4.1%,.,.,.,11.4%
Cc1cc(C(=O)N/N=C/c2cc(Cl)cc([N+](=O)[O-])c2O)c2ccccc2n1,11.2µM*,-2.8%,?,?,1.58µM*
Brc1ccc(-c2csc(N3CCOCC3)n2)cc1,23.9%[10 µM],12.1%,6.8%,5.7%,-1.1%
CCOC(=O)c1cc(-c2ccccc2)nc2c1c(C)nn2-c1ccccn1,11.2µM*,-24.9%,?,-15.4%,3.98µM*
Cc1ccc(S(=O)(=O)c2cn(CC(=O)Nc3cccc(C)c3)c3cc4c(cc3c2=O)OCO4)cc1,.,-0.2%,2.1%,-2.4%,.
Cc1ccc(S(=O)(=O)CC(=O)N2CCN(c3ccc([N+](=O)[O-])cc3)CC2)cc1,.,13.5%,-13.3%,-19.4%,.
CN(C)c1ncnc2ccc(-c3cccc(C#N)c3)cc12,-3.8%,.,.,.,-0.2%
CCc1sc(Nc2cccc(C)c2C)nc1-c1cc2cccc(OC)c2oc1=O,.,.,0.9%,4.7%,.
CCOC(=O)c1cc(-c2ccc(F)cc2)n(CCC(=O)NC2CCN(Cc3ccccc3)CC2)c1C,0.8%,13.7%,7.94µM*,?,-41.7%
